A selection: hits, their analogues and other compounds. The true share with any hit is near 7.4%.
Rab9 promoter act = qHTS Assay for Rab9 Promoter Activators; Huh7 Rab9 promoter-luciferase reporter, luminescence, 24 h; Potency, µM (doses to about 9.22 µM), without a hit: at the top dose activation, negative = inhibition, hits mostly activators; 320,000 compounds, 2.8% hits; also: % of control where 0% means no effect; nearly all actives have a fitted effect of over 60% in size
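Luminescence read-out: Huh7 cells stably expressing Rab9-luciferase, treated 24 h with compound at 37 °C, then lysed with luciferase reagent for 10 min at ambient before reading.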
SMN2 splice enh = qHTS Assay for Enhancers of SMN2 Splice Variant Expression | HEK293 SMN2-luciferase splicing reporter, luminescence, 30-36 h | Potency, µM (top dose mostly 46.1 µM), for inactives: at the highest dose activity change, positive = activation, actives largely listed as activators | 210,000 compounds, 2.8% hits | AID 1458, 2008; also: % of control where 0% means no effect; nearly all actives have a fitted effect of over 55% in size
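HEK293 cells carry an SMN2 minigene-luciferase reporter in which exon 7 inclusion puts luciferase in frame. Cells were seeded at 2000 cells/well, attached for 10-12 hours, then exposed to compounds for 30-36 hours at 37C before ONE-Glo luminescence.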
ELG1 genotox = qHTS screen for small molecules that induce genotoxicity in human embryonic kidney (HEK293T) cells expressing luciferase-tagged ELG1 | HEK293T ELG1-luciferase reporter, luminescence, 16 h | Potency, µM (doses to about 46 µM), for the others: at the highest dose activity change, positive = activation, actives largely listed as activators | 330,000 compounds, 1.3% hits; also: % of control where 0% means no effect; nearly all actives have a fitted effect of over 60% in size
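Genotoxic stress is detected as increased luminescence from luciferase-tagged ELG1 in HEK293T cells, measured with ONE-Glo after a 16 hr treatment at 37 °C.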
NPC1 prom act = qHTS Assay for NPC1 Promoter Activators | Huh7 NPC1 promoter luciferase reporter, 24 h | Potency, µM (doses to about 9.22 µM), for the others: at the highest dose activation, usual class: activators | 320,000 compounds, 2.4% hits | AID 485313, 2010; also: % of control where 0% means no effect; nearly all actives have a fitted effect of over 60% in size
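Luciferase expression driven by the NPC1 promoter was measured in stably transfected Huh7 cells after a 24 h compound incubation, using a luciferase reagent and a luminescence read.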
FLuc counter = qHTS profiling assay for firefly luciferase inhibitor/activator using purifed enzyme and Km concentrations of substrates (counterscreen for miR-21 project); Luciferin 4-monooxygenase (Photinus pyralis), P08659; purified FLuc, Km substrates, luminescence inhibition; Potency, µM (titrated, usually from 57.5 µM), without a hit: at the top dose activity change, negative = inhibition, actives largely listed as inhibitors; 360,000 compounds, 6.9% hits;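 also: plate controls were vehicle for no effect and reference inhibitor for full effect; nearly all actives have a fitted effect of over 55% in size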
Target sequence (P08659 whole entry, looked up): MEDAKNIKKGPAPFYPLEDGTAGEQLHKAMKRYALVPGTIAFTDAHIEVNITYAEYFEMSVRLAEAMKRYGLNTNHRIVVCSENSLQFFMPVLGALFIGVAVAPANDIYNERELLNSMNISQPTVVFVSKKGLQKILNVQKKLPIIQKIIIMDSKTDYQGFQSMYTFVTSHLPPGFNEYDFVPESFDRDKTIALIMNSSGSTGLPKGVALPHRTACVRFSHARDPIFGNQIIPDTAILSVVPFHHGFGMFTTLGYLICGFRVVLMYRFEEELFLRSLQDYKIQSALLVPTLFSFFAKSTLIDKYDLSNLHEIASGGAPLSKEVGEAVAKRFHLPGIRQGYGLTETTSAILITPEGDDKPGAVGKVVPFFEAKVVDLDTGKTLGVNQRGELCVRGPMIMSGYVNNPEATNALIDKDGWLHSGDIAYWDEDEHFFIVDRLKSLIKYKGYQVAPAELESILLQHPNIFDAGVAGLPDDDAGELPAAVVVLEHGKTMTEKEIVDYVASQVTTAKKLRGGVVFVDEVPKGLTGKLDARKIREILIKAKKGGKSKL
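Biochemical qHTS of compounds, final roughly 60 µM downward over six points, against 10 nM purified firefly luciferase using Km concentrations of substrates (10 uM D-luciferin, 10 uM ATP) in Tris acetate pH 7.5 buffer; luminescence output.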
The depositor's hits bear a star; ? = inconclusive; . = not tested or not shown. Calls follow the shape of the dose curve; as a rule, active = well fitted curve in the direction sought with a large enough effect; inconclusive = small, poorly fitted or top-dose-only effect, or another doubt; inactive = no such curve, though single readings can be large; an effect the other way counts as inactive or inconclusive. Potency is read from the fitted curve at half-maximal effect.

SMILES | Rab9 promoter act | SMN2 splice enh | ELG1 genotox | NPC1 prom act | FLuc counter
COC(=O)[C@H](Cc1ccccc1)NC(=O)c1ccc2ccccc2n1 | 2.0% | . | 3.4% | 0.2% | 6.75µM*
O=C(Cn1c2ncccc2c(=O)n1-c1ccccc1)NCc1ccccc1Cl | . | . | . | . | -2.0%
COc1ccc(C(=O)N/N=C(/C)c2cccc(NC(=O)c3ccncc3)c2)cc1OC | -1.9% | . | -3.9% | 1.7% | ?
CC(=O)N/N=C/c1c(C)[nH]n(-c2ccccc2)c1=O | 4.6% | -23.0% | -3.0% | -1.8% | -2.7%
Cc1ccccc1Cn1c(=O)n(CCCCCC(=O)NCc2ccc3c(c2)OCO3)c(=O)c2sccc21 | . | 1.2% | . | . | -2.9%
COc1ccc(/C=C2\SC(=S)N(CC3CCCO3)C2=O)cc1 (configuration not stated) | 25.1% | . | 9.6% | 6.0% | 10.7µM*
COc1ccc(-c2cc3nc[nH]c(=O)c3s2)cc1 | 2.82µM* | 12.6µM* | 4.11µM* | ? | 3.79µM*
O=C(O)c1ccc(COc2ccccc2Cl)cc1 | 23.7% | 11.8% | 2.3% | 13.9% | 21.3µM*
CNC(=S)N/N=C/C1=CCC2CC1C2(C)C (configuration not stated) | -5.0% | 9.2% | 0.4% | -1.8% | 9.0%
C=CCn1c(C)cc(C(=O)CSc2nc3ccccc3[nH]2)c1C | 0.316µM* | -58.7% | ? | 0.126µM* | 0.301µM*
O=C(NC12CC3CC(CC(C3)C1)C2)c1ccc(Br)o1 | -2.0% | . | -11.5% | -2.3% | 16.9µM*
Cc1nn(-c2ccccc2)c(C)c1Cc1ccc(O)cc1 | ? | . | 2.6% | ? | 23.9µM*
COc1ccc(S(=O)(=O)Nc2ccc3c(c2)n(C)c(=O)n3C)cc1OC | 0.9% | . | ? | 2.1% | 1.9%
O=C(CCS(=O)(=O)c1ccccc1)NC12CC3CC(CC(C3)C1)C2 | 3.55µM* | ? | 9.2µM* | 3.16µM* | 12µM*
COC(=O)c1cn[nH]c1NC(=S)Nc1ccc(C)cc1Cl | 0.562µM* | 15.9% | 0.581µM* | 0.398µM* | 0.379µM*
COc1ccccc1/C=C1\SC(N2CCC(C)CC2)=NC1=O | 5.1% | . | ? | -29.0% | 12µM*
CC(C)c1ccc(/C=N/NC(=O)c2ccccn2)cc1 | 0.316µM* | . | ? | 0.141µM* | 0.379µM*
Cc1cccc2nc(COc3ccc(Cl)c4cccnc34)cn12 | ? | ? | ? | 21.5% | 12µM*
CN(C)/C=C1\N=C(c2ccc(Cl)cc2Cl)OC1=O | 0.631µM* | -31.9% | 9.2µM* | 1.12µM* | ?
COc1ccc2c(c1)CCc1sc(NC(=O)c3ccc(C)cc3)nc1-2 | 3.2% | -30.9% | -6.1% | 0.3% | 8.49µM*
COc1ccc(CN2CC(C(N)=O)Oc3ccccc32)cc1F (configuration not stated) | 2.8% | . | 3.8% | -0.4% | -0.4%
O=C(Nc1nnc(Cc2ccc(Cl)cc2)s1)c1cccs1 | 20.4% | 15.3% | 21.3% | 17.1% | -0.9%
Cc1ccc2nc(NC(=O)c3cccc(-c4cc5ccccc5oc4=O)c3)sc2c1 | ? | 0.2% | ? | ? | 21.3µM*
CC(C)c1ccc(/C=N/NC(=O)c2cccc(Cl)c2)cc1 | 2.82µM* | 15.8µM* | 20.6µM* | 2.82µM* | 2.69µM*
N#Cc1ccccc1NC(=O)C(=O)NCC(c1cccnc1)N1CCc2ccccc21 (configuration not stated) | . | . | . | . | -1.8%
SMILES | Rab9 promoter act | SMN2 splice enh | ELG1 genotox | NPC1 prom act | FLuc counter
Cc1cc(C(=O)Nc2cccc([N+](=O)[O-])c2C)cs1 | 12.9% | . | 10.2% | 8.1% | -15.7%
CCc1ccc(-n2nc(CO)c(C(=O)NC)n2)cc1 | . | ? | . | . | 15.1µM*
CC1Oc2ccccc2N(CC(=O)NC2CCCCC2)C1=O (configuration not stated) | 0.4% | . | -1.2% | 0.7% | -0.4%
Cc1cccc(OCCn2c(=O)sc3ccccc32)c1 | 2.82µM* | 12.6µM* | ? | ? | 10.7µM*
Cc1ccc(-n2ncc3c(N4CCN(C)CC4)ncnc32)cc1Cl | . | . | . | . | 5.36µM*
COc1cc(OC)cc(C(=O)Nc2ccc3nc4n(c(=O)c3c2)CCCCC4)c1 | 3.55µM* | 17.8µM* | ? | 3.16µM* | 12µM*
CC(C)(C)OC(=O)N1CCC(c2c(C(=O)NCCN3CCCC3)cnn2-c2ccc(Cl)cc2)CC1 | . | . | . | . | 1.2%
N#CCSc1ccc2nc(-c3ccccc3)cn2n1 | 2µM* | . | ? | 2.82µM* | 7.57µM*
CCOc1ccc(C(=O)Nc2c(C(N)=O)oc3ccccc23)cc1 | 17.3% | -1.6% | 1.1% | 14.3% | 10.7µM*
COc1cc(N/N=C/c2ccccc2O)ncn1 | ? | ? | 23.1µM* | ? | 15.1µM*
COC(=O)c1sccc1S(=O)(=O)N(CC(=O)Nc1cc(C)ccc1C)c1ccc(C)c(C)c1 | . | . | . | . | 3.2%
CCC(=O)Nc1nnc(-c2cccs2)s1 | ? | 21.5% | ? | 16.9% | -15.1%
Cc1c(C(=O)NCc2ccc(F)cc2)sc2nc(-c3ccccc3)cn12 | . | . | . | . | -10.2%
O=C1c2cccnc2C(=O)N1Cc1ccc(S(=O)(=O)NCc2ccco2)s1 | -2.8% | . | 1.4% | -1.6% | 0.4%
Cc1cccc(OCC(=O)N(Cc2cccs2)c2ccc(Cl)cc2)c1C | . | . | . | . | -17.4%
N=c1sccn1CC(=O)Nc1cc(S(=O)(=O)N2CCCC2)ccc1Cl | 1.6% | 4.7% | -1.0% | -6.6% | 3.3%
COc1ccc2c(c1)CCc1sc(NC(=O)c3ccco3)nc1-2 | ? | 9.8% | ? | 25.2% | 21.3µM*
COc1cc(OC)cc(C(=O)NCCc2csc(-c3ccc(C(F)(F)F)cc3)n2)c1 | . | . | . | . | -12.0%
CCOC(=O)Cc1csc(N/N=C\c2ccc(N(C)C)cc2)n1 | 28.9% | . | 7.8% | ? | 2.39µM*
O=C(CSc1cn(Cc2ccccc2)c2ccccc12)Nc1nccs1 | 2.51µM* | ? | 4.61µM* | 3.16µM* | 0.849µM*
COc1ccc(NC(=O)CSc2nnc(C3CCCCC3)o2)c(OC)c1 | -2.8% | 7.8% | -1.1% | 0.0% | -1.1%
Cc1ccc(OCC(=O)Nc2cc(-c3nc4ccccc4[nH]3)ccc2C)c(C)c1 | . | 4.1% | . | . | -4.2%
CCOC(=O)Cc1csc(NC(=O)c2cc(C)c(C)s2)n1 | 23.3% | . | 0.4% | ? | 8.49µM*
CCn1c(=O)sc2cc(NS(=O)(=O)c3ccc(C)cc3)ccc21 | . | -6.0% | . | . | -20.0%
O=C(COC(=O)/C=C/c1ccc2c(c1)OCO2)NCc1ccccc1 | -6.8% | . | 0.3% | -0.3% | 5.7%
Cc1ccc(C)c(CNC(=O)c2ccc3c(c2)nc2n3CCCCC2)c1 | . | . | . | . | 15.1µM*
Cc1cccc(-c2nc(C#N)c(N3CCCCCC3)o2)c1 | 17.6% | ? | 16.4µM* | 22.8% | 10.7µM*
O=C1/C(=C/c2ccc(Br)cc2)Oc2cc(O)ccc21 | ? | . | 3.6% | 23.2% | 3.79µM*
